Source: PubChem BioAssay (National Center for Advancing Translational Sciences (NCATS))
In the library only some 11% were active in any assay of this set; here they are far more common.
Pf growth 96h: Primary qHTS for delayed death inhibitors of the malarial parasite plastid, 96 hour incubation; P. falciparum luciferase reporter growth, 96 h; AID 504834, 2011; actives 6.9% (n = 320,000); Potency, µM (series often up to 28.7 µM), inactives show top-dose activity change, negative = inhibition, most hits filed as inhibitors
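Luminescence readout: decreased luciferase signal marks inhibited growth of reporter-expressing P. falciparum in infected red cells (2% hematocrit, 0.05% parasitemia final), exposed to compound two generations (96 h, 37 C, 5% CO2).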
AMA1-RON2 inh: qHTS for Inhibitors of AMA1-RON; Towards Development of Antimalarial Drug Lead: Primary Screen; Plasmodium falciparum AMA1 (3D7) - RON2 peptide interaction; AlphaScreen AMA1-biotinylated RON2 peptide binding; Potency, µM (top dose mostly 58.2 µM), without a hit: top-dose activity change, negative = inhibition, hits mostly inhibitors; actives 0.2% (n = 360,000);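 further: 0% = vehicle wells and -100% = peptide control; nearly all actives have a fitted effect of over 45% in size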
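AMA1 (3D7) with his tag at 25 nM final met compounds first, then biotinylated RON2 peptide at 25 nM; detection used donor plus acceptor beads, 10 µg/mL apiece, read by AlphaScreen after 30 min at room temperature.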
HCV inh: qHTS Assay for Inhibitors of Hepatitis C Virus (HCV) | Huh7.5.1 HCVcc-Cre infection, luciferase reporter, 44 h | Potency, µM (series often up to 41.8 µM), inactives show at the highest dose activity change, negative = inhibition, actives largely listed as inhibitors | actives 3.4% (n = 340,000) | AID 651820, 2012
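Compounds are dispensed onto cells plated 4 h earlier at 1,000 per well, with HCVcc-Cre virus (about 0.5 moi) added next. Following 44 h of culture, luminescent signal is measured for 15 sec after 15 min with substrate at room temperature.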
Pf growth 48h: Primary qHTS for delayed death inhibitors of the malarial parasite plastid, 48 hour incubation; P. falciparum luciferase growth in erythrocytes, 48 h; Potency, µM (doses to about 28.7 µM), for inactives: at the highest dose activity change, negative = inhibition, usual class: inhibitors; actives 5.9% (n = 310,000); AID 504832, 2011
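Luciferase-expressing parasites in RBCs, 2% Hct / 0.1% parasitemia final; RPMI 1640 + 0.5% Albumax; 37 C, 5% CO2, one generation; luminescence read-out, lower signal = inhibition.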
* marks the source's active call; other numbers are inactive results; ? = inconclusive; . = not tested or not shown; [ ] = remark or other dose. The call rests on the fitted dose curve; in most records, active means well fitted curve in the direction sought with a large enough effect; inconclusive means small, poorly fitted or top-dose-only effect, or another doubt; inactive means no such curve, though single readings can be large; an effect the other way counts as inactive or inconclusive. Unless noted, on the % scale 0 is the no-effect control and ±100 the full control effect; potency means the concentration at half of the fitted maximal effect.

SMILES | Pf growth 96h | AMA1-RON2 inh | HCV inh | Pf growth 48h
CC(C)(C)c1cc(C2=CSC3=NCCN23)cc(C(C)(C)C)c1O | 4.7µM* | -7% | 5.6µM* | ?
CN(CCc1ccccn1)C(=O)CCC1CCCN(C(=O)NC2CCCCC2)C1 (stereo unspecified) | ? | -5% | 18% | 28%
CN1CCN(C(c2cccnc2)c2ccc3cccnc3c2O)CC1 (stereo unspecified) | . | -32% | ? | ?
COc1ccc(Oc2cn[nH]c2-c2ccc(O)cc2O)cc1 | ? | -4% | -28% | ?
CCOc1ccc(Cl)cc1S(=O)(=O)N1CCC(C(=O)NC2CC2)CC1 | -1% | -2% | 23% | ?
Nc1c(S(=O)(=O)c2cc(Cl)ccc2Cl)c2nc3ccccc3nc2n1CCN1CCOCC1 | . | 3% | ? | 13µM*
O=C(CNC(=O)c1ccc(N2CCCC2=O)cc1)Nc1ccc(F)c(F)c1F | . | 15% | 6% | .
CCOC(=O)N1CCN(C(=O)c2c[nH]c3ccc(S(=O)(=O)N(C)c4ccc(OCC)cc4)cc3c2=O)CC1 | 13µM* | 8% | 18% | 24%
CSCCC(=O)N1CCC(n2nccc2NC(=O)CCCc2ccccc2)CC1 | ? | -4% | -13% | ?
Cn1cc(CN(CCCN2CCOCC2)C(=S)Nc2cccc(Cl)c2)c2ccccc21 | ? | ? | 8.9µM* | 0%
Cc1ccc(-c2cc(C(=O)Nc3cc(C)ccc3C)[nH]n2)c(O)c1 | ? | 87% | -5% | ?
COc1cccc(N2C(=O)CC(c3c[nH]c4ccccc34)C2=O)c1 (stereo unspecified) | . | -10% | 2% | -2%
CN(CC(=O)Nc1ccc(Cl)c(C(F)(F)F)c1)C(=O)Cn1cc([N+](=O)[O-])ccc1=O | 30% | 34% | -21% | 16%
CN(C)c1oc(-c2ccccc2F)nc1C#N | ? | -6% | -14% | 51%
CCc1ccc(C2NC(c3ccc(CC)cc3)C([N+](=O)[O-])C(C)(C)C2[N+](=O)[O-])cc1 (stereo unspecified) | 13µM* | -2% | 25% | ?
CCN(CC)S(=O)(=O)c1cccc(NC(=O)c2ccc(-n3nc(C)cc3C)cc2)c1 | ? | 10% | 2.5µM* | ?
CCC(C)(C)NC(=O)C(c1ccccc1Cl)N(C(=O)CCC(=O)Nc1cc(C)on1)c1ccc(NC(C)=O)cc1 (stereo unspecified) | -1% | 5% | -2% | -52%
CC(C)CNC(=O)c1oc2ccccc2c1COc1ccccc1 | 10µM* | -3% | -6% | 12µM*
CCOC(=O)/C(C#N)=C/c1c(N2CCN(c3ccc(OC)cc3)CC2)nc2c(C)cccn2c1=O | 12µM* | ? | ? | 9.3µM*
CC(=O)Nc1cccc(-c2csc(NCc3ccccc3)n2)c1 | 10µM* | ? | -21% | ?
COc1ccccc1-c1sc2ccccc2c1-c1ccc(O)cc1 | . | 8% | 5.6µM* | .
Cc1ccc(OCC(=O)Nc2ccccc2F)cc1C | ? | -8% | 10% | 73%
CC(C)Cn1c(N)c(C(=O)COC(=O)CC23CC4CC(CC(C4)C2)C3)c(=O)n(C)c1=O | ? | -8% | 6.3µM* | .
N#Cc1cccc(C2CC(OCCF)=CC(=O)O2)c1 (stereo unspecified) | . | 5% | . | .
CC(=O)N1CCc2cc(Br)cc(S(=O)(=O)N3CCCCC3)c21 | ? | -16% | 0% | 2.6µM*
Cc1cc(OC(=O)Nc2ccccc2)ccc1Cl | . | -1% | . | .
COc1cc(OCc2ccccc2)c(OC)c(OCc2ccccc2)c1 | . | 30% | 10µM* | .
COc1ccccc1NC(=O)c1ccc(NC(=O)CN2CCN(C(=O)c3ccco3)CC2)cc1 | ? | 0% | ? | -24%
CCc1cc(CNC(=O)C2CCC(=O)N(Cc3cccc(F)c3)C2)on1 (stereo unspecified) | 12µM* | 2% | 12% | 21%
